The subject of assay [1] is Human papillomavirus type 1a protein E7 (residues 44-93). The assay can be described thus: HPV1a E7 fragment binders on microarrays, primary screen, biochemical, small-molecule microarray, residues 44-93, 635 nm fluorescence (AID 1108).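 Also: E7 fragment applied at 1 µg/mL in TBST for 1 h at 4 C; score combines spot fluorescence with its signal to noise ratio.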 The note with it: small-molecule microarray binding, fluorescence 635 nm; higher = more signal.
A short description of assay [2]: modulators of HCV replicon luciferase signal, primary screen, HCV replication inhibitor project, Huh7 cells, luciferase reporter (AID 1109).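 Also: huh7 hepatoma cells harbouring a luciferase neomycin HCV replicon reporter; luciferase luminescence as measure of HCV replicon replication; test concentration not given here.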 Conditions: 48 h, higher = more signal. (In general: In antiviral work, replicon cells carry a viral genome segment that copies itself.)
The target of assay [3] is Left-right determination factor 2 (Homo sapiens) (UniProt O00292). As to the kind of experiment: LEFTY2 binders on small-molecule microarrays, primary screen, biochemical, small-molecule microarray, 635 nm fluorescence scan (AID 1110). Conditions: LEFTY2 binding, higher = more signal.
Assay [4] concerns the target Calmodulin-1 (Homo sapiens) (UniProt P0DP23). As to the kind of experiment: CALM1 binders on microarrays, EGTA buffer, profiling panel, biochemical, small-molecule microarray, Cy5-labelled CALM1 (AID 1111).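 Also: labelled calmodulin applied in Tris saline Tween buffer holding calcium plus EGTA and DTT.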 Conditions: Cy5-CALM1 binding fluorescence, higher = more signal.
Assay [5] shares this target. The assay can be described thus: calcium-bound CALM1 binders on microarrays, profiling panel, artefact control for SMM control-protein annotation, biochemical, small-molecule microarray, Cy5-labelled CALM1, plus calcium (AID 1112).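 Also: score merges spot fluorescence with signal to noise from triplicate slides.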 Conditions: Cy5-CALM1 binding fluorescence, higher = more signal.
Assay [6] is described as follows: small-molecule microarray binders of probe aWnt5a, primary screen, biochemical, biotinylated probe, 635/667 nm fluorescence (AID 1113).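 Also: score merges 667 nm fluorescence intensity with signal-to-noise per printed feature.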 Conditions: higher = more signal.
A short description of assay [7]: small-molecule microarray binders of probe aShh, primary screen, biochemical, biotinylated probe, 635/667 nm fluorescence (AID 1114).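 Also: probe is biotin-labelled aShh protein from a stem cell growth factor screen; measures binding of labelled protein to compounds printed on the slide; score merges feature fluorescence at 667 nm with signal-to-noise.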 The note with it: higher = more signal.
A short description of assay [8]: small-molecule microarray binders of probe aNog, primary screen, biochemical, biotinylated probe, 635/667 nm fluorescence (AID 1115).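 Also: probe is biotinylated aNog protein used at 0.15 µg/mL for 1 h at 4 C; z-score combines 667 nm fluorescence of each spot with its signal to noise.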 The note with it: higher = more signal.
Assay [9] has as its target Torsin-1A-interacting protein 1 (Homo sapiens) (UniProt Q5JTV8). The assay can be described thus: LAP1 binders from COS7 cell lysate, primary screen, small-molecule microarray, 635/667 nm fluorescence (AID 1116). Conditions: COS7-hLAP1 lysate binding, 635 nm fluorescence, higher = more signal.
The target of assay [10] is Alpha-bungarotoxin (Bungarus multicinctus) (UniProt P60615). As to the kind of experiment: alpha-bungarotoxin binders on microarray, profiling panel, artefact control for SMM control protein annotation, biochemical, small-molecule microarray, Alexa647 label, 635/667 nm fluorescence (AID 1117). Conditions: alpha-BTX-A647 binding fluorescence, higher = more signal.

The source of these data is PubChem BioAssay.

Sequence of Left-right determination factor 2 (Homo sapiens) (O00292 whole entry, looked up): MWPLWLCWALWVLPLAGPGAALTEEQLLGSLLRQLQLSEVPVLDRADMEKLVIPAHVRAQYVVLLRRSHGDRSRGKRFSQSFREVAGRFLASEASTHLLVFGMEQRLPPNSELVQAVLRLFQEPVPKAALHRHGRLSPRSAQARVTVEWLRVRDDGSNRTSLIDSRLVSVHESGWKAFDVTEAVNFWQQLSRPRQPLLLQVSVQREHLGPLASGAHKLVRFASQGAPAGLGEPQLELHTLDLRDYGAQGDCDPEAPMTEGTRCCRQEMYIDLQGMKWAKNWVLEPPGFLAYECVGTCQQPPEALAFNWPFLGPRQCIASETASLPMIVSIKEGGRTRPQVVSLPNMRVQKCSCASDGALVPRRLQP
Sequence of Torsin-1A-interacting protein 1 (Homo sapiens) (Q5JTV8 whole entry, looked up): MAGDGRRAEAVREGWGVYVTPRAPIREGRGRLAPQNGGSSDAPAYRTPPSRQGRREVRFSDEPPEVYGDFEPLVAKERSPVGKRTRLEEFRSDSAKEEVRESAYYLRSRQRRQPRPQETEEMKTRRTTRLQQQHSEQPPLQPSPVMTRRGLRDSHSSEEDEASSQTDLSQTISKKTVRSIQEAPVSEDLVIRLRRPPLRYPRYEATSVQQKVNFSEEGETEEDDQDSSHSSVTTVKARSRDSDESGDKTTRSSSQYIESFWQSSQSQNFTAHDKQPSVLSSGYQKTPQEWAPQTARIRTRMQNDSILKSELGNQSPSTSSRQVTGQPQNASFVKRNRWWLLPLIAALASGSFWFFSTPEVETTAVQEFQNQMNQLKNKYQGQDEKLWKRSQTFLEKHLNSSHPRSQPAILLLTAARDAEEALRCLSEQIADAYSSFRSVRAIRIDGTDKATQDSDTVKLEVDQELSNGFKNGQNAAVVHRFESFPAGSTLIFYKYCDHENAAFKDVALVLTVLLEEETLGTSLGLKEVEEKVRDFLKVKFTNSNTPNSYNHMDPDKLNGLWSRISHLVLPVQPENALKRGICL
Sequence of Alpha-bungarotoxin (Bungarus multicinctus) (P60615 whole entry, looked up): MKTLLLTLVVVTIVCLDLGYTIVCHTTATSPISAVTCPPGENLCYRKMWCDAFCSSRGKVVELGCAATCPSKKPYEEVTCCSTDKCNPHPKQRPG

In the case of `COC(=O)[C@@]1(Cc2ccc(F)cc2)[C@H]2c3cc(C(=O)N4CCCC4)n(Cc4ccc(C)c(F)c4F)c3C[C@H]2CN1C(=O)c1ccccc1`, the composite z-score in assay [1] was -0.751; in assay [3] it was -0.419; in assay [4] it was 0.344; in [5], 0.612; in assay [6], -0.119; in assay [7], -0.0813. Further, the values for the composite z-score in [8], in assay [9] and in assay [10] were 0.935, 0.65 and -0.106, respectively. Further, the z-score in [2] was -0.914.

Consider `COc1cc(NN2C(C(O)c3ccc(N(C)C)cc3)C=CC3C(=O)N(c4ccccc4)C(=O)C32)cc(OC)c1OC` (stereo not given), for which the composite z-score in assay [1] was found to be 1.36; in assay [3], 0.143; in assay [4], 0.68; in assay [5] it was 0.0572; in assay [6] it was 0.112; in [7] it was 0.184. Also, the composite z-score in assay [8] was 0.531; in [9] it was 0.639; in [10], 0.738. The z-score in assay [2] was -0.99.

Consider `C=C[C@H](C)[C@H](OC(=O)Nc1ccc(SC)cc1)c1ccc(OCCO)cc1`, for which the composite z-score in assay [1] was 0.248; in assay [3], -0.0482; in assay [4] it was 0.272; in assay [5] it was -0.037; in [6] it was -0.183; in assay [7] it was 0.142. For the same compound, the composite z-score in assay [8] came to 0.576; in assay [9] it was 1.6; in assay [10], 1.58. This compound displayed a z-score in assay [2] of -1.19.

As for `Cc1ccc(S[C@]2(C(=O)NCC(F)(F)F)CC(=O)N(Cc3cc(C(F)(F)F)cc(C(F)(F)F)c3)[C@@H]2c2ccc(CO)cc2I)cc1`, the composite z-score is -0.886 in assay [1]; -0.868 in assay [3]; -0.364 in assay [4]; 0.0808 in [5]; -0.231 in assay [6]; -0.0035 in assay [7]. Also, the figures for the composite z-score in assay [8], in [9] and in assay [10] were -0.426, -0.152 and -0.379, respectively. In assay [2], this compound registered a z-score of -0.964.

Regarding `CC1CC/C=C\[C@H]2OC34C=CCN(Cc5ccccc5)C(=O)[C@H]3N(C(CO)C(C)C)C(=O)[C@@H]4C2C(=O)O1` (stereo not given in full), the composite z-score in [1] is -0.376; in [3], -0.369; in assay [4] it was -0.862; in assay [5], -0.528; in assay [6], -0.176; in assay [7], -0.0709. The composite z-score was -0.12 in assay [8], 0.344 in assay [9] and -0.677 in assay [10]. Also, in [2], the z-score was -0.386.

With `CCCCN1CC=CC23O[C@@H]4/C=C\CCCOC(=O)C4[C@H]2C(=O)N(CCO)[C@@H]3C1=O` (stereo not given in full), the composite z-score in assay [1] is 0.493; in assay [3], -1.51; in assay [4], -0.343; in assay [5] it was 0.278; in assay [6], -0.221; in assay [7] it was -0.206. For the same compound, the composite z-score is -0.158 in assay [8], 0.0966 in assay [9] and -0.401 in assay [10]. Further, the z-score in assay [2] was -0.219.

With `COC(=O)[C@@]1(Cc2ccccc2)[C@H]2c3cc(C(=O)N4CCCC4)n(CCc4ccccn4)c3C[C@H]2CN1C(=O)c1ccccc1`, the composite z-score in assay [1] is 1.43; in assay [3] it was -0.204; in assay [4], 2.13; in [5], 0.842; in assay [6], -0.0776; in assay [7] it was -0.353. For the same compound, the figures for the composite z-score in assay [8], in assay [9] and in assay [10] were 1.84, 2.53 and 0.298, respectively. In addition, the z-score in assay [2] is -1.65.

In the case of `COc1cc2c(cc1O)C=[N+](Cc1sc3ccccc3c1Cl)CC2`, the composite z-score is -0.429 in assay [1]; 0.324 in [3]; -0.0659 in assay [4]; 0.0401 in assay [5]; -0.0403 in assay [6]; -0.0626 in assay [7]. The composite z-score was 0.162 in assay [8], 0.25 in assay [9] and 0.252 in assay [10]. In assay [2], this compound showed a z-score of -1.57.

In the case of `COCC(=C=CC[C@H](O)c1ccccc1OCCO)C[C@H](O)c1ccccn1`, the composite z-score in assay [1] was -0.0881; in [3] it was 0.155; in assay [4], -0.0135; in assay [5] it was -0.411; in assay [6], -0.18; in [7], -0.214. For the same compound, the composite z-score in assay [8] was -0.173; in assay [9], -0.191; in [10], -0.0928. Besides, the z-score in assay [2] is -0.267.

Take `CCCC[C@@H]1C[C@H]1[C@@H](NC(=O)c1cccs1)c1ccccc1C(F)(F)F`: the composite z-score in [1] was 1.39; in assay [3], -0.363; in assay [4] it was 1.72; in assay [5], 0.763; in assay [6] it was -0.001; in assay [7], 0.663. In addition, the values for the composite z-score in assay [8], in assay [9] and in assay [10] were 1.52, 0.582 and 0.881, respectively. In [2], this compound displayed a z-score of 0.758.

Turning to `COCCOC(=O)N1C(=O)[C@@]2(c3ccccc31)[C@H](c1ccc(O)cc1)N1[C@H](c3ccccc3)[C@H](c3ccccc3)OC(=O)[C@H]1[C@@H]2C(=O)N1CCN(c2ncccn2)CC1`, the composite z-score is 1.29 in assay [1]; 0.332 in [3]; 0.667 in [4]; 0.618 in assay [5]; -0.0084 in [6]; 0.0469 in assay [7]. Further, the composite z-score was 0.927 in [8], 0.675 in [9] and 0.692 in assay [10]. Moreover, in assay [2], the z-score was -1.51.

`CCCCC(=C=CC[C@H](O)c1ccc(OCCO)cc1)CCO`: the composite z-score was 0.656 in [1]; -0.917 in assay [3]; -0.333 in assay [4]; -0.404 in assay [5]; -0.124 in [6]; -0.154 in [7]. Also, the results for the composite z-score in [8], in [9] and in [10] were -0.0007, 0.92 and -0.322, respectively. The same compound registered a z-score in assay [2] of -1.1.

As for `CC1CC/C=C\[C@H]2OC34C=CCN(c5ccc(Cl)cc5)C(=O)[C@H]3N(C(C)CO)C(=O)[C@]4(C)C2C(=O)O1` (stereo not given in full), the composite z-score in assay [1] is -0.815; in assay [3] it was -0.707; in assay [4], 0.253; in assay [5], -0.141; in assay [6] it was -0.124; in [7], -0.289. The composite z-score in [8] is -0.0133; in assay [9] it was 0.0045; in [10], -0.664. Besides, in [2], the z-score was -1.16.

`COc1ccc([Si](C)(C)[C@H]2[C@H](CC(=O)N(CCO)Cc3ccccc3)O[C@@]3(C(=O)N(C)c4c(Br)cc(C)cc43)[C@@H]2C)cc1`: the composite z-score in [1] was 0.926; in assay [3], 1.12; in assay [4] it was -0.763; in [5], 0.973; in assay [6], -0.176; in [7], -0.154. The composite z-score was -0.291 in assay [8], 0.491 in assay [9] and 0.572 in assay [10]. Moreover, the z-score in assay [2] was -4.28.

As to `CN(C)C(=O)[C@]1(Cc2ccccc2CN=[N+]=[N-])N=C(c2ccc(OCCCO)cc2)O[C@@H]1c1ccccc1`, the composite z-score in assay [1] is 1.47; in assay [3], -0.0728; in assay [4] it was 1.56; in assay [5], 0.596; in assay [6], 0.0337; in assay [7] it was 0.792. In addition, the values for the composite z-score in assay [8], in [9] and in assay [10] were 1.05, 1.39 and 1.92, respectively. This compound gave a z-score in [2] of -3.37.

`COC(=O)C1(CC(C)C)C=C2C(=C(c3ccccc3)C(=O)C2C)CN1` (stereo not given): the composite z-score was -0.518 in assay [1]; -0.844 in [3]; -0.0555 in [4]; 0.358 in assay [5]; 0.554 in [6]; 0.538 in [7]. For the same compound, the composite z-score is 0.689 in assay [8], 1.09 in [9] and -0.194 in [10]. Further, the z-score in assay [2] was -1.33.

As to `CCOC(=O)[C@@H]1CCCCN1C(=O)C(=O)OC`, the composite z-score is 0.5 in [1]; 0.449 in assay [3]; -0.499 in assay [4]; -0.305 in assay [5]; -0.0684 in assay [6]; -0.0904 in assay [7]. For the same compound, the composite z-score in assay [8] is -0.158; in assay [9] it was -0.274; in assay [10] it was 0.154. Also, the z-score in [2] was -0.583.
